Screening data: PubChem, National Center for Advancing Translational Sciences (NCATS)
ALDH1A1 block – blocks purified human ALDH1A1 activity. P00352. Purified ALDH1A1, NADH fluorescence, propionaldehyde substrate. Potency, µM (top dose mostly 75.3 µM), inactives show top-dose activity, negative = inhibition, hits mostly inhibitors. 220,000 compounds, 7.3% hits;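 further: potency means the concentration at half of the fitted maximal effect; plate controls were no enzyme wells and a reference inhibitor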
CBFb-RUNX1 inh – blocks binding between human CBF-beta and RUNX1. AlphaScreen CBFb-His/RUNX1-biotin binding, biochemical. Potency, µM (top dose mostly 59.8 µM), for the others: at the highest dose activity, negative = inhibition, usual class: inhibitors. 230,000 tested, under 10 active; active means well fitted curve in the direction sought with a large enough effect; inconclusive means small, poorly fitted or top-dose-only effect, or another doubt; inactive means no such curve, though single readings can be large; an effect the other way counts as inactive or inconclusive; further: % of control where 0% means no effect
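Room-temperature protein-protein interaction test with 30 nM each of His-tagged CBF-beta and biotinylated RUNX1, 15 min with compound, then 90 min with nickel plus streptavidin beads. Signal read in AlphaScreen mode.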
JMJD2E inh – JMJD2E (human) inhibition | B2RXH2 | JMJD2E catalytic domain, FDH-coupled NADH fluorescence (FDH is formaldehyde dehydrogenase) | Potency, µM (highest dose often 57.1 µM), inactives show top-dose activity change, negative = inhibition, hits mostly inhibitors | 230,000 compounds, 1.6% hits;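 further: potency means the concentration at half of the fitted maximal effect; 0% = wells with enzyme and -100% = buffer wells without enzyme; nearly all actives have a fitted effect of over 50% in size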
HttQ103 aggreg – mutant huntingtin aggregation inhibition | PC12 HttQ103-GFP aggregates, Acumen cytometry, 40 h | Potency, µM (doses to about 46.1 µM), without a hit: top-dose activity change, negative = inhibition, actives largely listed as inhibitors | 220,000 compounds, 1.1% hits | AID 1688; active means well fitted curve in the direction sought with a large enough effect; inconclusive means small, poorly fitted or top-dose-only effect, or another doubt; inactive means no such curve, though single readings can be large; an effect the other way counts as inactive or inconclusive; further: potency means the concentration at half of the fitted maximal effect; on the % scale 0 is the no-effect control and ±100 the full control effect; nearly all actives have a fitted effect of over 60% in size
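Quantitative HTS on tebufenozide-induced (100 nM) PC12 cells stably expressing polyQ103 Huntingtin exon 1–GFP. Reduction of bright GFP aggregates, detected by laser scanning cytometry after lysis, identified actives across the titration.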
HTT cytoprotect – cytoprotection in Huntington HTT-Q103 PC12 cell model. Potency, µM (highest dose often 56.4 µM), for inactives: cytoprotection (ATP increase), usual class: activators. PC12 HTT-Q103 induced, cytoprotection, ATP luminescence, 40 h. 230,000 compounds, 0.14% hits; active means well fitted curve in the direction sought with a large enough effect; inconclusive means small, poorly fitted or top-dose-only effect, or another doubt; inactive means no such curve, though single readings can be large; an effect the other way counts as inactive or inconclusive; further: potency means the concentration at half of the fitted maximal effect; % of control where 0% means no effect; nearly all actives have a fitted effect of over 45% in size
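PC12 cells with ecdysone-inducible HTT exon 1 Q103-GFP, induced with 100 nM tebufenozide and co-treated with library compounds in a dose series (1536-well, 1500 cells/well). Cytoprotection read as ATP content by ATPlite luminescence.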
HPGD block – blocks human HPGD enzyme activity; Potency, µM, for inactives: at the highest dose activity change, negative = inhibition, usual class: inhibitors; 150,000 compounds, 4.3% hits; AID 894; purified HPGD, NADH fluorescence kinetic, PGE2 substrate; further: potency means the concentration at half of the fitted maximal effect; on the % scale 0 is the no-effect control and ±100 the full control effect
Target sequence (P15428 whole entry, looked up): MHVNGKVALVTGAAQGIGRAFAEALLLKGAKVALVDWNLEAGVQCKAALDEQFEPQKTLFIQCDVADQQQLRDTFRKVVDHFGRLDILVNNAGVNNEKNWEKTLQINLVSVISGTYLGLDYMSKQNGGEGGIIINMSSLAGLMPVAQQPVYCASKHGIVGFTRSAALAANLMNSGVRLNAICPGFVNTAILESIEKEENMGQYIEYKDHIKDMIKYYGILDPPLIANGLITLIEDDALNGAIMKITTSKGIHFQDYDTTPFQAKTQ
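NADH formation kinetics: reaction with 30 uM PGE2 and 1 mM NAD+ (final), 20 nM enzyme, Tris-HCl pH 8 with Tween 20, after 15 min compound preincubation at room temperature. Fluorescence change, last versus first of five reads.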
The depositor's hits bear a star; ? = inconclusive; . = no result shown; [ ] = dose if it differs, or a comment. Compounds with a hit are over-represented: about 9.8% of the library has one in this group of screens. Unless noted, the call rests on the fitted dose curve; in most records, active means well fitted inhibition curve with a large enough effect (not every such curve was filed as active); inconclusive means small, poorly fitted or top-dose-only effect, or another doubt; inactive means no such curve, though single readings can be large or run the other way.

SMILES	ALDH1A1 block	CBFb-RUNX1 inh	JMJD2E inh	HttQ103 aggreg	HTT cytoprotect	HPGD block
Cn1nc(C(=O)NCc2ccco2)c2ccccc2c1=O	13µM*	-2%	6%	14%	5%[10 µM]	-17%
CN1CCN(C(=O)c2sc(=S)n(-c3ccccc3)c2N)CC1	3.2µM*	4%	1%	?	1%[10 µM]	7.9µM*
CN(C)CCNC(=O)NC1CCCCC1	-10%	0%	2%	0%	3%	-10%
Cc1ccc2c(c1)cc(CN(C(=O)N1CCOCC1)C1CCCC1)c1nnnn12	2%	-7%	45%	-2%[9.22 µM]	-9%[10 µM]	.
Cc1nc(N=Nc2ccc(C(=O)O)cc2)c(COP(=O)(O)O)c(C=O)c1O	3%	2%	28µM*	.	-17%[1.9 µM]	?
CC1(C)Cc2c(C#N)c(OCC(=O)c3ccccc3)nc(-c3ccoc3)c2CO1	0.28µM*	0%	3%	12%	-5%	?
NS(=O)(=O)c1ccc(N=Nc2cc3ccccc3c(C(=O)O)c2O)cc1	10%[13.5 µM]	.	.	.	28%[10 µM]	-15%
COc1ccc(/C=C/C(=O)Nc2cc(S(=O)(=O)N3CCCCC3)ccc2N2CCCCC2)cc1OC	?	12%	?	26%	12%[10 µM]	?
CCCCC#CC1C=CC(OC(C)=O)C(COC(C)=O)O1 (configuration not stated)	3.5µM*	18%[13.1 µM]	.	.	?	.
COc1ccc(NC(=O)C(c2ccccc2)N2CCN(c3ccccn3)CC2)cc1Cl (configuration not stated)	8.9µM*	-21%	-25%	-16%	?	.
O=C(N/N=C/c1ccc(OC(F)F)cc1OC(F)F)c1cccc(S(=O)(=O)N2CCOCC2)c1	2%	12%	-6%	20%	-1%	.
COc1cccc(C2c3[nH]c4ccccc4c3CCN2Cc2cccn2-c2ncccn2)c1 (configuration not stated)	-1%	-24%	?	5%[9.22 µM]	18%[10 µM]	.
Oc1ccc(/C(Cc2ccc3ccccc3n2)=N\Nc2ccccc2)c(O)c1	?	-23%	-5%	-3%	-30%	.
CN(C(=O)c1ccc2c(c1)C(=O)N(CCC1=CCCCC1)C2=O)C1CCCCC1	0.79µM*	-2%	-2%	?	-53%	14µM*
COc1ccc(CC(=O)NNC(=O)CCc2ccccc2)cc1OC	2%	11%	-7%	7%	-32%	.
CSC1=C(C#N)C(c2ccc3c(c2)OCO3)C2=C(CCCC2=O)N1 (configuration not stated)	-6%	-1%	6%	?	-28%[10 µM]	16µM*
Cc1c(Cl)cccc1NC(=O)CNCc1ccccc1F	0%	11%	1%	8%	16%[10 µM]	.
O=C(c1cc2nc(-c3ccco3)cc(C(F)(F)F)n2n1)N1CCCc2ccccc21	18µM*	14%	-14%	-13%	-12%[10 µM]	?
Cc1c(NC(=S)N/N=C/c2cc([N+](=O)[O-])ccc2O)c(=O)n(-c2ccccc2)n1C	-14%	.	8.9µM*	-7%[9.22 µM]	-8%[10 µM]	.
CC(=O)OCC1OC(c2cc(C)cc(C)c2)C=CC1OC(C)=O (configuration not stated)	6%[13.5 µM]	13%[13.1 µM]	.	.	-6%[10 µM]	.
N#Cc1ccc(CN2CCCC3(CCNCC3)C2)cc1	-5%	.	.	.	9%	-2%
CC1(C)CC(=O)C2=C(C1)NC(=O)CC2c1ccccc1F (configuration not stated)	-3%	5%	1%	-2%	-16%	-11%
CC[C@H](C)[C@H](NC(=O)[C@H](CC(N)=O)NC(=O)[C@H](CCCCN)NC(=O)[C@H](Cc1ccccc1)NC(=O)[C@H](Cc1ccccc1)NC(=O)[C@H](Cc1cnc[nH]1)NC(=O)[C@@H](N)C(C)C)C(=O)N[C@H](C(=O)N[C@H](C(=O)N1CCC[C@H]1C(=O)N[C@@H](CCCN=C(N)N)C(=O)N[C@H](C(=O)N1CCC[C@H]1C(=O)O)[C@@H](C)O)[C@@H](C)O)C(C)C	.	-2%	.	.	.	.
